Hits are enriched below; roughly 8.1% of the tested compounds scored in any of these assays.
MITF inhib – MITF inhibition | 0.28% of 37,000 active | TRPM1 promoter luciferase, luminescence, 24 h | inhibition, % (no concentration beside the values); in the data active = inhibition above about 85%; inconclusive = no clear call, values can overlap the other calls; inactive = below about 68%;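 note: human melanocyte line stably carrying TRPM1 promoter luciferase reporter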
Hedgehog inh – Sonic Hedgehog pathway inhibition | Shh-LIGHT2 Gli-luciferase reporter, 30 h | inhibition, % (no concentration beside the values) | 2.1% of 22,000 active | AID 2313;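 active = mean inhibition across valid replicates above about 65%, limit read from the data; inconclusive = mean under the limit, yet half or more replicates past it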;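 note: pathway switched on by Shh-conditioned medium diluted 1 in 25 in low serum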
NOMO-1 viab – STK33 inhibitor candidate reducing NOMO-1 cell viability; NOMO-1 AML viability, CellTiter-Glo luminescence, 72 h; inhibition, % (concentration not given with the values); 7.5% of 37,000 active; AID 2330; in the data active = inhibition above about 80%; inconclusive = no clear call, values can overlap the other calls
Hits are given with their value; . = inactive; ? = inconclusive; / = not tested or not shown; ! = not confirmed by another sample.

SMILES	MITF inhib	Hedgehog inh	NOMO-1 viab
N#Cc1ccccc1CSc1nnc(-c2ccccc2)n1-c1ccccc1	.	/	.
COc1ccc([N+](=O)[O-])cc1NC(=O)COc1ccc(Cl)cc1Br	.	/	.
Cc1ccc(S(=O)(=O)NC(Cc2c[nH]c3ccccc23)C(=O)O)cc1 (stereo not given)	.	/	.
CCn1c(=NC(=O)c2ccc(S(=O)(=O)N(C)C)cc2)sc2ccccc21	.	.	87.3
COC(=O)c1sc2ncn(CC(=O)Nc3cccc(Cl)c3C)c(=O)c2c1C	.	/	.
C[C@H](CO)N1C[C@H](C)[C@H](CN(C)Cc2ccc(C(=O)Nc3ccccc3N)cc2)Oc2ccc(NC(=O)C3CC3)cc2C1=O	.	/	?
CCn1c(SCC(=O)Nc2ccc(F)cc2)nnc1-c1cccs1	.	/	.
O=C(CCn1cnc2ccccc2c1=O)Nc1ccccc1Br	.	/	.
O=C(NC(=S)N(Cc1cccnc1)Cc1ccccc1Cl)c1ccccc1	.	.	.
C[C@@H]1CC(=O)c2c(ccc3c2C(=O)c2cccc(O)c2C3=O)C1	.	.	.
Cc1cc([N+](=O)[O-])ccc1NC(=O)CSc1nnc(-c2ccccc2)o1	.	/	.
C=C(C)Cc1c(C)nc(-c2ccc(Cl)cc2)nc1OC(=S)N(CC)CC	.	/	.
Cc1noc(C)c1S(=O)(=O)N(C)C[C@H]1Oc2ccc(NC(=O)Nc3ccc(C(F)(F)F)cc3)cc2CC(=O)N([C@@H](C)CO)C[C@H]1C	.	/	92
COC(=O)c1ccc(Cl)c(NC(=O)COc2ccc(OC)cc2)c1	.	/	.
C[C@@H]1CN([C@@H](C)CO)C(=O)c2cccc(NC(=O)CCCCCC(=O)Nc3ccccc3N)c2O[C@H]1CN(C)Cc1ccc2c(c1)OCO2	.	/	117.3
CCn1c(SCC(=O)Nc2ccccc2C(F)(F)F)nnc1-c1cccc([N+](=O)[O-])c1	.	/	.
C[C@H]1CN([C@@H](C)CO)C(=O)Cc2cc(NC(=O)Nc3ccc(F)cc3)ccc2O[C@@H]1CN(C)S(=O)(=O)c1ccc(Cl)cc1	.	.	.
COc1ccc(NC(=O)CSc2cc(C)c3cccc(C)c3n2)cc1	.	/	105.2
C[C@H]1CN([C@@H](C)CO)C(=O)c2cccc(NS(=O)(=O)c3ccccc3)c2O[C@@H]1CN(C)Cc1ccc(Cl)c(Cl)c1	.	.	.
C[C@H](CO)N1C[C@H](C)[C@@H](CN(C)Cc2ccc(C(=O)O)cc2)Oc2c(NC(=O)Nc3ccc4c(c3)OCO4)cccc2C1=O	.	.	.
C[C@@H]1CN([C@H](C)CO)C(=O)c2cc(NC(=O)CCC(F)(F)F)ccc2O[C@H]1CN(C)Cc1ccc(Oc2ccccc2)cc1	.	/	85
CC(=O)Nc1ccc(NC(=O)CNS(=O)(=O)c2c(C)cc(C)cc2C)cc1	.	/	.
COc1ccc(-c2nc3ccccc3s2)cc1NC(=O)COc1ccc(Br)cc1	.	/	.
Cc1ccc(C2C(C(=O)c3sc(-c4ccccc4)nc3C)C(=O)C(=O)N2CCN(C)C)o1 (stereo not given)	.	/	.
CC(=O)O[C@H]1C(=O)[C@@]2(C)[C@H]([C@H](OC(=O)c3ccccc3)[C@]3(O)C[C@H](OC(=O)[C@H](O)[C@@H](NC(=O)c4ccccc4)c4ccccc4)C(C)=C1C3(C)C)[C@]1(OC(C)=O)CO[C@@H]1C[C@@H]2O	.	.	141
SMILES	MITF inhib	Hedgehog inh	NOMO-1 viab
COC(=O)c1ccccc1NC(=O)C(C)(C)Oc1ccc(Cl)cc1	.	/	.
CCN(CC)C(=S)Sc1ncnc2sc3c(c12)CCCC3	.	90	125
Cc1ccc(OCCCn2cnc3ccccc3c2=O)c([N+](=O)[O-])c1	.	/	.
CCCC(=O)c1ccc(OCc2nc3ccccc3[nH]2)cc1	.	/	.
O=C(N1CCCc2ccccc21)C(F)(F)F	.	.	.
Cc1ccc(S(=O)(=O)N2CCC(=O)c3ccccc32)cc1	.	.	110.1
COc1ccc(S(=O)(=O)NCCc2ccc(OC)c(OC)c2)cc1Cl	.	/	.
C[C@@H]1CN([C@@H](C)CO)C(=O)c2cccc(NC(=O)Nc3ccccc3)c2O[C@H]1CN(C)Cc1ccc(-c2ccccc2)cc1	.	.	93
COc1ccc([N+](=O)[O-])cc1NC(=O)COc1ccc(C(C)(C)C)cc1Br	89	/	.
C[C@@H]1CN([C@@H](C)CO)C(=O)c2cccc(NC(=O)Nc3ccc4c(c3)OCO4)c2O[C@H]1CN(C)Cc1ccc(Oc2ccccc2)cc1	.	.	95
COc1ccc(NC(=O)Nc2ccc3c(c2)C(=O)N([C@@H](C)CO)C[C@H](C)[C@H](CN(C)Cc2ccc4c(c2)OCO4)O3)cc1	.	.	98
O=C(CC(O)(CC(=O)OCc1ccc(O[C@@H]2O[C@H](CO)[C@@H](O)[C@H](O)[C@H]2O)cc1)C(=O)OCc1ccc(O[C@@H]2O[C@H](CO)[C@@H](O)[C@H](O)[C@H]2O)cc1)OCc1ccc(O[C@@H]2O[C@H](CO)[C@@H](O)[C@H](O)[C@H]2O)cc1	.	.	.
O=[N+]([O-])c1nn(-c2ccccc2)n(O)c1=NCc1ccco1	.	/	.
O=C(CS(=O)c1ccc(C(F)(F)F)cc1[N+](=O)[O-])Oc1ccc(Cl)cc1 (stereo not given)	.	/	110
Cc1csc2sc(-c3ccnc(SCC(=O)c4ccccc4)n3)c(C)c12	.	70.3	.
COc1cc(NC(=O)Cn2nc(C(F)(F)F)c(Cl)c2C)cc([N+](=O)[O-])c1	.	/	114
CC1(C)CC[C@]2(C(=O)O[C@@H]3O[C@H](CO)[C@@H](O)[C@H](O)[C@H]3O)CC[C@]3(C)C(=CCC4[C@@]5(C)CC[C@H](O[C@@H]6O[C@H](CO)[C@@H](O)[C@H](O[C@@H]7O[C@H](CO)[C@@H](O)[C@H](O)[C@H]7O)[C@H]6O[C@@H]6O[C@H](CO)[C@H](O)[C@H](O)[C@H]6O)C(C)(C)C5CC[C@]43C)[C@@H]2C1 (stereo not given in full)	/	.	/
C[C@H]1CN([C@@H](C)CO)C(=O)c2cc(NC(=O)Nc3ccc(F)cc3)ccc2O[C@@H]1CN(C)C(=O)Nc1ccc(C(F)(F)F)cc1	.	.	.
Cc1ccc(C(Nc2ccccn2)c2ccc3ccc(C)nc3c2O)cc1 (stereo not given)	.	/	132
COc1ccc(NC(=O)Nc2ccc3c(c2)CC(=O)N([C@@H](C)CO)C[C@H](C)[C@H](CN(C)Cc2ccc(C(=O)Nc4ccccc4N)cc2)O3)cc1	.	/	126
COc1ccc(S(=O)(=O)N(C)CC(=O)Nc2ccc(C(N)=O)cc2)cc1C	.	/	.
O=C(COc1cccc2ccccc12)Nc1ccccc1C(=O)O	.	/	.
CC(C)c1ccc(C2C(C#N)=C(N)C(C#N)(C#N)C3=CCN(C)CC32)cc1 (stereo not given)	.	74.1	105.4
C[C@H]1CN([C@@H](C)CO)C(=O)c2cccc(NC(=O)Nc3ccc(C(F)(F)F)cc3)c2O[C@H]1CN(C)Cc1ccc(Oc2ccccc2)cc1	.	.	.
CCOC(=O)c1nc2ccccc2c(=O)n1/N=C/c1cc(Cl)cc(Cl)c1O	.	.	101
SMILES	MITF inhib	Hedgehog inh	NOMO-1 viab
Cc1ccc(S(=O)(=O)Nc2ccc3c(c2)CC(=O)N([C@@H](C)CO)C[C@@H](C)[C@@H](CN(C)CC2CCCCC2)O3)cc1	.	.	97
C[C@H]1CN([C@@H](C)CO)C(=O)Cc2cc(NC(=O)Nc3ccccc3)ccc2O[C@@H]1CN(C)Cc1ccc(Cl)c(Cl)c1	.	.	.
C[C@H](CO)N1C[C@H](C)[C@H](CN(C)Cc2ccc(Cl)c(Cl)c2)Oc2ccc(NC(=O)CCCCCC(=O)Nc3ccccc3N)cc2C1=O	.	/	132.6
CCCCn1c(NCc2ccc(OC)cc2O)nc2ccccc21	.	/	.
O=C(COc1ccc2ccccc2c1)Nc1ccccc1-c1nc2ccccc2s1	.	/	.
COc1ccc(S(=O)(=O)Nc2ccc3c(c2)C(=O)N([C@@H](C)CO)C[C@@H](C)[C@H](CN(C)Cc2ccc(Cl)c(Cl)c2)O3)cc1	.	/	117.9
COc1ccc(S(=O)(=O)Nc2ccc3c(c2)C(=O)N([C@H](C)CO)C[C@@H](C)[C@@H](CN(C)Cc2ccc(Cl)c(Cl)c2)O3)cc1	.	78.0	116.3
